Active and inactive are the calls of the source. Unless noted, how the calls were made is not given here.
What was measured:
[1] = tested on: Wnt5a (protein binding on small-molecule microarray); assay: small molecules binding Wnt5a protein – biophysical, small-molecule microarray, 635/667 nm fluorescence, primary screen (AID 1142); details: 635 nm fluorescence, higher = more signal;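 further: fluorescence read at 667 nm with signal to noise per printed feature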
[2] = ATP-based viability of Huh7 replicon cells – cell-based, CellTiter-Glo luminescence, basal, 48 h, cytotoxicity control for HCV replication inhibitor project, primary screen (AID 1143); details: higher = more signal, called active from +8 up or from −8 down;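 further: Huh7 hepatoma cells carrying a hepatitis C replication reporter with no stimulus; test concentration not given here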
[3] = Pseudomonas biofilm growth suppression – PAO1 strain, BacTiter-Glo luminescence, LB-PBS, primary screen (AID 1144); details: P. aeruginosa PAO1 biofilm, 12 h, higher = more signal
[4] = basal CRE-LacZ reporter activity in PC12 – cell-based, unstimulated, primary screen (AID 1145); details: no forskolin, luminescence, 4.5 h, higher = more signal, called active from +8 up or from −8 down
[5] = forskolin-driven CRE-LacZ activity in PC12 – cell-based, CRE-LacZ reporter, forskolin-stimulated, primary screen (AID 1146); details: luminescence, 4.5 h, higher = more signal, called active from +8 up or from −8 down;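 further: PC12 cells with 6xCRE LacZ reporter stimulated by forskolin 10 µM; beta-galactosidase reporter signal reflecting CREB driven transcription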
[6] = target: Streptavidin (Streptomyces avidinii) (UniProt P22629); assay: compounds binding control protein streptavidin – biophysical, small-molecule microarray, 635/667 nm fluorescence, artefact control for SMM compound annotation, primary screen (AID 1147); details: higher = more signal;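 further: signal reflects streptavidin binding to arrayed compounds as a control protein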
Chain of Streptavidin (Streptomyces avidinii) (P22629 whole entry, looked up): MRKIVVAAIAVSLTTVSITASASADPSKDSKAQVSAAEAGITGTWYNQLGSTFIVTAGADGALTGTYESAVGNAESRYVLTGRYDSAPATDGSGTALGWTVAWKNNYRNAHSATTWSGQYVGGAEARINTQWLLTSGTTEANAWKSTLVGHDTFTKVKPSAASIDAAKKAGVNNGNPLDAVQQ

[7] = probe aInhba binding on compound microarray – biochemical, small-molecule microarray, 635/667 nm fluorescence, primary screen (AID 1148); details: higher = more signal;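 further: score merges 667nm spot fluorescence with signal-to-noise for antibody binding to printed compounds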
Torsin-1A (Homo sapiens) [8] = target: Torsin-1A (Homo sapiens) (UniProt O14656); assay: TOR1A wild-type binding on microarray – cell lysate, small-molecule microarray, lysate, 635/667 nm, primary screen (AID 1149); details: COS7 hTOR1A-WT lysate, 635 nm fluorescence, higher = more signal
Chain of Torsin-1A (Homo sapiens) (O14656 whole entry, looked up): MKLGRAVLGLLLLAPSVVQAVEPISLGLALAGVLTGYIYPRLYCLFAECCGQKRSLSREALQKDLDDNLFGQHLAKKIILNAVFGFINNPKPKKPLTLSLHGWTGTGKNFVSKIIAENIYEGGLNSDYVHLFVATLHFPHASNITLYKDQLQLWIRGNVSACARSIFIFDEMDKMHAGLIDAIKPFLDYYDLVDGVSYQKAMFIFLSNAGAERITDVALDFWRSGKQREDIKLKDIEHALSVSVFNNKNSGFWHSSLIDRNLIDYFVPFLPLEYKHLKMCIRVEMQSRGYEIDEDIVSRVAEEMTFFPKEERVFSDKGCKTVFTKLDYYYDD

Torsin-1A (Homo sapiens) [9] = target: Torsin-1A (Homo sapiens) (UniProt O14656); assay: torsin A mutant lysate binding on microarrays – cell lysate, small-molecule microarray, COS7 lysate, 635/667 nm fluorescence, primary screen (AID 1150); details: COS7 hTOR1A mutant lysate, 635 nm fluorescence, higher = more signal;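 further: score pools 667 nm emission and signal to noise measuring lysate protein binding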
[10] = tested on: Sonic hedgehog protein (Shh); assay: Sonic hedgehog microarray binding compounds – biochemical, small-molecule microarray, 635/667 nm fluorescence, primary screen (AID 1151); details: 635 nm fluorescence, higher = more signal;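 further: Shh protein binding to compounds spotted on small-molecule microarray slides; score combines spot fluorescence intensity with signal-to-noise across triplicate slides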
[11] = optical density shifts of acrAB sulA E. coli – strain DRC41, OD650, 48 h, E. coli filamentation inducer project, primary screen (AID 1152); details: higher = more signal, called active from +8 up or from −8 down;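 further: E. coli MC1000 strain DRC41 lacking acrAB efflux pump and sulA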
[12] = probe aLefty1 binding on compound microarray – biochemical, small-molecule microarray, 635/667 nm fluorescence, primary screen (AID 1153); details: higher = more signal;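 further: score merges spot fluorescence with signal-to-noise ratio from the scanned slide images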
[13] = plasmodial surface anion channel blockers, osmotic lysis – cell-based, P. falciparum Indochina, OD700, 1 h, primary screen (AID 1154); details: P. falciparum Indochina infected RBC osmotic lysis, higher = more signal, called active from +8 up or from −8 down
[14] = plasmodial surface anion channel blockers, osmotic lysis – cell-based, P. falciparum Indochina, OD700, 2 h, primary screen (AID 1155);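 further: lysis reports solute entry through the parasite surface anion channel PSAC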; details: P. falciparum Indochina infected erythrocytes, higher = more signal, called active from +8 up or from −8 down
[15] = changes in parasitized red cell lysis, either direction – P. falciparum Indochina, OD700, 3 h, PSAC antagonist project, primary screen (AID 1156); details: P. falciparum-infected erythrocytes, osmotic lysis, higher = more signal, called active from +8 up or from −8 down
[16] = plasmodial surface anion channel blockers, osmotic lysis – cell-based, P. falciparum Indochina, OD700, 18 h, primary screen (AID 1157); details: P. falciparum Indochina infected erythrocytes, osmotic lysis OD700, 18 h; higher = more signal, called active from +8 up or from −8 down
[17] = S6 kinase pathway phospho-S6 level changes – cell-based, A549, cytoblot, luminescence, serum-stimulated, primary screen (AID 1158); details: 5 h, higher = more signal;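 further: serum-stimulated A549 lung adenocarcinoma cells; signal is phosphorylated S6 detected by cytoblot immunostaining with HRP secondary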
[18] = target: NADPH oxidase 2 (Homo sapiens) (UniProt P04839); assay: compounds shifting NOX2 Amplex Red fluorescence – cell-based, HEK293-NOX2, PMA-stimulated, NOX inhibitor project, primary screen (AID 1159); details: 45 min, higher = more signal, called active from +8 up or from −8 down; further: test concentration not given here
Chain of NADPH oxidase 2 (Homo sapiens) (P04839 whole entry, looked up): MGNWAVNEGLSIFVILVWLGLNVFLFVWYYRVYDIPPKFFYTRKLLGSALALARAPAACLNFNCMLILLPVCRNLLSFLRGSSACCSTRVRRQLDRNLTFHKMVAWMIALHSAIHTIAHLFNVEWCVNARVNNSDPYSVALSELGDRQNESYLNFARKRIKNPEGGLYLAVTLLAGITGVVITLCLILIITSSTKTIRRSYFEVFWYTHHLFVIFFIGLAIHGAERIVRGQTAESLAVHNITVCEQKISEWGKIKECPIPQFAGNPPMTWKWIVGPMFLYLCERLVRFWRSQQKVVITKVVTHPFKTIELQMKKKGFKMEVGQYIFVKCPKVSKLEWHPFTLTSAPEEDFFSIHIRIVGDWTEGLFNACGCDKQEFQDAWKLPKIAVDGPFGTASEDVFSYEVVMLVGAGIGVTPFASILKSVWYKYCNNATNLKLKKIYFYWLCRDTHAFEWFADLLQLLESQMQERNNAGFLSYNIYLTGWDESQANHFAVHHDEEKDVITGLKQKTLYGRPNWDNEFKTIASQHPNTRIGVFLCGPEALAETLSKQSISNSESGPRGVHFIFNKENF

[19] = target: NADPH oxidase 4 (Homo sapiens) (UniProt Q9NPH5); assay: compounds shifting NOX4 Amplex Red fluorescence – cell-based, HEK293-NOX4, tetracycline-induced, NOX inhibitor project, primary screen (AID 1160); details: HEK293-NOX4, Amplex Red H2O2 fluorescence, 45 min; higher = more signal, called active from +8 up or from −8 down
Chain of NADPH oxidase 4 (Homo sapiens) (Q9NPH5 whole entry, looked up): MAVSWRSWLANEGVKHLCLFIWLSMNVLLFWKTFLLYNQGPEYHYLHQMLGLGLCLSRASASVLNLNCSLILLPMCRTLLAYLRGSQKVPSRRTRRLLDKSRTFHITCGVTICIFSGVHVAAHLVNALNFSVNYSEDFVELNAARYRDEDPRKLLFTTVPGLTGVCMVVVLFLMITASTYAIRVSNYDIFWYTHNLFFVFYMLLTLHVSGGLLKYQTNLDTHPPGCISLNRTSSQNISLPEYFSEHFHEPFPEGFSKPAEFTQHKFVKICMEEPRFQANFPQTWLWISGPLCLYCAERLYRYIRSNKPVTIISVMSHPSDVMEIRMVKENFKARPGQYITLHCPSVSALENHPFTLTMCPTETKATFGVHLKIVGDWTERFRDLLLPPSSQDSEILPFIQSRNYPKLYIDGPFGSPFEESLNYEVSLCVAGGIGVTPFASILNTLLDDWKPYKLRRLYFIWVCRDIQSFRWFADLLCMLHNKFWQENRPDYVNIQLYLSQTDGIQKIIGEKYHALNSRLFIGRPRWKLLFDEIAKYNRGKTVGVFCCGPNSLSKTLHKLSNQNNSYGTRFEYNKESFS

[20] = target: NADPH oxidase 5 (Homo sapiens) (UniProt Q96PH1); assay: compounds shifting NOX5 Amplex Red fluorescence – cell-based, HEK293-NOX5, NOX inhibitor project, primary screen (AID 1161); details: HEK293-NOX5, ionomycin, 45 min, higher = more signal
Chain of NADPH oxidase 5 (Homo sapiens) (Q96PH1 whole entry, looked up): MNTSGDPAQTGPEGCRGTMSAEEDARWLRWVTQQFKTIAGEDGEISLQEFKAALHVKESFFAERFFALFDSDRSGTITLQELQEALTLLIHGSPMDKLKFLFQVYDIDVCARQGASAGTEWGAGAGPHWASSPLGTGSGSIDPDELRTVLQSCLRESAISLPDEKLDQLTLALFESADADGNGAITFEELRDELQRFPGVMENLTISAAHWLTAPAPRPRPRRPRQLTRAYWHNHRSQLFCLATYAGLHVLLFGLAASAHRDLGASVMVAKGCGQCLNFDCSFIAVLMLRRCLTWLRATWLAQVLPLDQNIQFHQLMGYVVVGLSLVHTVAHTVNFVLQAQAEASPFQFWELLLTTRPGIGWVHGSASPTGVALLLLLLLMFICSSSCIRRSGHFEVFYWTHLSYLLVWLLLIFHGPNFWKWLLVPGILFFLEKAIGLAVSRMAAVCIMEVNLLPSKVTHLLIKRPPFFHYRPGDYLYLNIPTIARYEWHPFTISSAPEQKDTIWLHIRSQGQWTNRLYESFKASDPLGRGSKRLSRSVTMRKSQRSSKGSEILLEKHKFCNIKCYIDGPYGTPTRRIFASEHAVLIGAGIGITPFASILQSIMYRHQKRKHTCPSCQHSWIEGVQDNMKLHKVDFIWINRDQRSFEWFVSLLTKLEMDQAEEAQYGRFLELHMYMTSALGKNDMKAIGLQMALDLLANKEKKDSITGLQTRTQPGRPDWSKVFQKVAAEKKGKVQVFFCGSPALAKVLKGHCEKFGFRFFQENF

SMILES	composite z-score [1]	z-score [2]	z-score [3]	z-score [4]	z-score [5]	composite z-score [6]	composite z-score [7]	composite z-score (Torsin-1A (Homo sapiens) [8])	composite z-score (Torsin-1A (Homo sapiens) [9])	composite z-score [10]	z-score [11]	composite z-score [12]	z-score [13]	z-score [14]	z-score [15]	z-score [16]	z-score [17]	z-score [18]	z-score [19]	z-score [20]
CN(C)CCCCNC(=O)[C@@H]1C[C@@H]2C(=O)N[C@@H](Cc3ccccc3)C(=O)N2[C@@H]1c1cccc(OCCO)c1	1.2	-1.6 (inactive)	-0.133 (inactive)	0.431 (inactive)	-0.903 (inactive)	-0.351	0.0543	0.75	1.54	1.55	2.93 (inactive)	0.243	7.44 (inactive)	-0.16 (inactive)	-1.84 (inactive)	-1.29 (inactive)	0.602	0.767 (inactive)	0.74 (inactive)	1.55
COc1ccc([Si](C)(C)[C@@H]2[C@@H](CC(=O)N(CCO)Cc3ccccc3)O[C@]3(C(=O)N(c4ccccc4)c4ccccc43)[C@H]2C)cc1	0.272	-7.08 (inactive)	-0.334 (inactive)	7.53 (inactive)	-2.26 (inactive)	0.675	-0.125	0.555	0.3	1.17	1.3 (inactive)	0.201	9.05 (active)	1.2 (inactive)	-1.43 (inactive)	0.303 (inactive)	1.73	-0.0719 (inactive)	0.574 (inactive)	-1.55
[N-]=[N+]=Nc1ccccc1[C@H]1OC(c2ccc(OCCCO)cc2)=N[C@@]1(Cc1ccccc1)C(=O)N1CCCCC1	1.57	-3.95 (inactive)	-0.21 (inactive)	0.722 (inactive)	-0.585 (inactive)	1.16	0.395	0.728	0.373	0.021	0.546 (inactive)	0.51	31.2 (active)	27.9 (active)	2.35 (inactive)	8.26 (active)	0.583	-1.52 (inactive)	0.804 (inactive)	1.62
COC(=O)[C@@]1(Cc2ccc(F)cc2)[C@H]2c3cc(C(=O)N4CCCC4)n(CCN4CNCC4=O)c3C[C@H]2CN1C(=O)c1ccccc1	0.289	-1.11 (inactive)	-0.917 (inactive)	0.39 (inactive)	-1.08 (inactive)	1.04	0.179	1.51	1.77	-0.164	-1.59 (inactive)	0.497	1.85 (inactive)	0.811 (inactive)	2.24 (inactive)	0.937 (inactive)	1	0.821 (inactive)	-0.489 (inactive)	-5.26
COC(=O)c1c2oc(c1C(=O)OC)C(=O)N(Cc1ccccc1)Cc1cn(nn1)C[C@H](Cc1ccccc1)NC(=O)N[C@H](CO)CC2	0.131	-1.84 (inactive)	-1.12 (inactive)	0.964 (inactive)	-1.16 (inactive)	-0.25	-0.154	-0.0053	0.218	0.346	0.959 (inactive)	-0.0942	1.67 (inactive)	0.393 (inactive)	-0.252 (inactive)	0.213 (inactive)	1.18	-1.13 (inactive)	1.06 (inactive)	-0.397
CC1CC/C=C\[C@H]2OC34C=CCN(c5ccc(Cl)cc5)C(=O)[C@H]3N(CCCCCO)C(=O)[C@]4(C)C2C(=O)O1 (stereo not given in full)	-0.793	0.504 (inactive)	0.454 (inactive)	0.329 (inactive)	-0.75 (inactive)	-1.18	-0.251	-2.18	-1.48	-0.449	-0.351 (inactive)	-0.101	-0.585 (inactive)	0.231 (inactive)	-0.175 (inactive)	0.0119 (inactive)	-0.157	0.57 (inactive)	-0.261 (inactive)	1.05
C=CCC(OC(C)=O)[C@@H]1[C@@H](N(Cc2ccc(-c3ccccc3)cc2)C(=O)Cc2ccc(F)cc2)c2cc(OCCCO)ccc2N1C(=O)Cc1ccc(OC)cc1 (stereo not given in full)	0.205	0.145 (inactive)	0.729 (inactive)	1.25 (inactive)	1.1 (inactive)	0.586	-0.128	0.106	-0.751	0.164	0.246 (inactive)	0.106	3.94 (inactive)	0.477 (inactive)	-0.407 (inactive)	0.259 (inactive)	-0.152	0.0982 (inactive)	0.675 (inactive)	1.67

Source: PubChem BioAssay
